Compound activity: PubChem BioAssay, National Center for Advancing Translational Sciences (NCATS)
Sampled rows, rich in hits. Any-hit rate of the full collection: about 1%.
RXFP1 ag: agonists of human relaxin receptor RXFP1; Q9HBX9; HEK293T-RXFP1 cAMP TR-FRET, 30 min; response scale: percent of porcine relaxin response, buffer zero; Potency, µM (top dose mostly 57.5 µM), inactives show top-dose activation, most hits filed as activators; 0.3% of 370,000 active; AID 2676; active means well fitted activation curve with a large enough effect; inconclusive means small, poorly fitted or top-dose-only effect; further: potency means the concentration at half of the fitted maximal effect; on the % scale 0 is the no-effect control and ±100 the full control effect; nearly all actives have a fitted effect of over 60% in size
Target sequence (Q9HBX9 whole entry, looked up): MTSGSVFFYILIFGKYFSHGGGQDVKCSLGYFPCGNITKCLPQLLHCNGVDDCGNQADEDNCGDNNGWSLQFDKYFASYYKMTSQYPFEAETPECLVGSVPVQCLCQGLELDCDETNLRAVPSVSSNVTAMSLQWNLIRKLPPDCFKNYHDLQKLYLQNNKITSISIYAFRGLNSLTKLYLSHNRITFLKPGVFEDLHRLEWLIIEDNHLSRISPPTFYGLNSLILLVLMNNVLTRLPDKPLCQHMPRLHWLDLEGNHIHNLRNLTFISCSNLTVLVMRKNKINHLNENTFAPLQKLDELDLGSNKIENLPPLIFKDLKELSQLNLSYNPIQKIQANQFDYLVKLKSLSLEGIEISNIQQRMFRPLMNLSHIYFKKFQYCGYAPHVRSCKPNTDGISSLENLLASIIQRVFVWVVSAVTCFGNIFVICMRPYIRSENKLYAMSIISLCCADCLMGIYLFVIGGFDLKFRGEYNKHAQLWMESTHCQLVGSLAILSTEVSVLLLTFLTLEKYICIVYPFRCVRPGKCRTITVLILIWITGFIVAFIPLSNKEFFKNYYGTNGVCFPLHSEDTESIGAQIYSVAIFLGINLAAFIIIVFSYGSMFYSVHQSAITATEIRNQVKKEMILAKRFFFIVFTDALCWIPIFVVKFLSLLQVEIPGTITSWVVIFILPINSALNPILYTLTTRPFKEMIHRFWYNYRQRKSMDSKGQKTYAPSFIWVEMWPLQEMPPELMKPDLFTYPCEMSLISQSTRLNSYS
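HEK293 cells stably expressing RXFP1, treated 30 min at 37C with compounds plus PDE4 inhibitor Ro 20174; cAMP measured by HTRF TR-FRET. Normalized to buffer and 29 nM porcine relaxin; EC50 by Hill fit.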
TSHR antag: blocks TSH signaling through the human TSH receptor. TSHR-expressing cells, TSH-stimulated cAMP HTRF, 2 h; hits give low values. activity change, negative = inhibition, % at 11.5 µM. AID 504810. 0.2% of 330,000 active. P16473;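 active means activity change below a set negative limit, meaning inhibition stronger than a set level, cut at about -70% in these data; inconclusive means activity change between two set negative limits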; further: on the % scale 0 is the no-effect control and ±100 the full control effect
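Antagonism was scored as loss of TSH-driven cAMP in TSHR cells, stimulated with 4nM TSH (EC80) for 2 hours at 37 deg C and detected by homogeneous HTRF competition immunoassay.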
gsp antag: antagonists of gsp mutant (McCune-Albright syndrome); gsp-mutant cells, cAMP HTRF, 30 min; Potency, µM (series often up to 76.9 µM), for the others: at the top dose activity change, negative = inhibition, usual class: inhibitors; 0.4% of 340,000 active; calls by dose curve; cell line not stated here;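 further: intracellular cAMP measured with PDE inhibitor Ro 20-1724 present during compound exposure; potency means the concentration at half of the fitted maximal effect; on the % scale 0 is the no-effect control and ±100 the full control effect; nearly all actives have a fitted effect of over 65% in size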
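Measurement of cellular cAMP by homogeneous time-resolved fluorescence following a 30 min compound exposure at 37C. The PDE inhibitor […] was present throughout; the assay buffer was DPBS with 0.05% BSA and 0.005% Tween 20.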
gsp agonist: activates gsp, the McCune-Albright syndrome mutation. 0.13% of 340,000 active. Potency, µM (doses to about 76.9 µM), for inactives: at the highest dose activation (cAMP increase), actives largely listed as activators. gsp mutant cells, cAMP HTRF, 30 min; active means well fitted activation curve with a large enough effect; inconclusive means small, poorly fitted or top-dose-only effect, or another doubt; inactive means no such curve, though single readings can be large or run the other way; cell line not stated here;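 further: phosphodiesterase inhibitor Ro 20-1724 added with compounds to block cAMP breakdown; potency means the concentration at half of the fitted maximal effect; nearly all actives have a fitted effect of over 60% in size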
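Cells stably selected in G418 were plated at 2000/well, grown 16-24 hr, then given compounds in DMSO with the PDE inhibitor […] (300 uM solution added) for 30 min at 37C; cAMP was read by HTRF.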
RXFP1 antagonist: antagonists of human relaxin receptor RXFP1 | 0.59% of 350,000 active | Q9HBX9 | AID 1259400 | activity change, negative = inhibition, % at 57.5 µM | HEK293-RXFP1, relaxin-stimulated cAMP HTRF, 30 min; hits give low values;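 active means activity change of -60% or lower, but not beyond a set lower limit; inconclusive means change between -60% and -40%, or beyond the set limit; inactive means change above -40%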; further: on the % scale 0 is the no-effect control and ±100 the full control effect
* hit, by the source's call; [ ] = dose if it differs, or a comment.

How did CN(C(=O)c1ccc2c(=O)n3c(nc2c1)CCCCC3)c1ccccc1F do in these assays?
RXFP1 ag: 3%; TSHR antag: -2; gsp antag: 0%; gsp agonist: -30%; RXFP1 antagonist: 35

How did CCOC(=O)c1ccc(NC(=O)c2c(NCc3ccc(OC)c(OC)c3OC)sc3c2CCC(C)C3)cc1 (stereo not drawn) do in these assays?
RXFP1 ag: 3%; RXFP1 antagonist: -28

Results for CCCC(=O)NC(c1cccs1)c1cc([N+](=O)[O-])c2cccnc2c1O (stereo not drawn) ?
RXFP1 ag: 0%; TSHR antag: -4; gsp antag: -24%; gsp agonist: 21%[15.4 µM]; RXFP1 antagonist: -66*

What do the screens show for `CC(=O)c1ccc(N2CCN(c3ccc(C(N)=O)cc3[N+](=O)[O-])CC2)cc1`?
RXFP1 ag: 0%; TSHR antag: -14; gsp antag: 32µM*; gsp agonist: 4%; RXFP1 antagonist: 6

Results for CCc1cc2c(=O)c(-c3ccc4c(c3)OCCO4)coc2c(CN2CCCCC2C)c1O (stereo not drawn) ?
RXFP1 ag: 4%; TSHR antag: -17; gsp antag: -30%; gsp agonist: 14%; RXFP1 antagonist: -6

Results for O=C(c1ccccc1)c1ccc2nc(-c3ccco3)c(-c3ccco3)nc2c1 ?
RXFP1 ag: 3%; TSHR antag: -11; gsp antag: -12%; gsp agonist: -16%[15.4 µM]; RXFP1 antagonist: -90*

How did COc1ccc(-c2csc(NC(=O)[C@H](C)N3C(=O)C4CC=CCC4C3=O)n2)cc1OC (stereo partly drawn) do in these assays?
TSHR antag: -41; gsp antag: 0%; gsp agonist: 2%; RXFP1 antagonist: -11

What do the screens show for `CC(C)(C)c1ccc(C(=O)Nc2ccc3nc(SCC(=O)N4CCCC4)sc3c2)cc1`?
RXFP1 ag: 4%; RXFP1 antagonist: -101*

Results for NC(=S)n1[nH]c(-c2ccc([N+](=O)[O-])cc2)c(N=Nc2cccc([N+](=O)[O-])c2)c1=O ?
RXFP1 ag: -2%; TSHR antag: inconclusive; gsp antag: 14µM*; gsp agonist: -39%; RXFP1 antagonist: -30

How did CCOc1ccc(N2CC(NC(=O)c3ccc(Cl)cc3)CC2=O)cc1 (stereo not drawn) do in these assays?
RXFP1 ag: 1%; RXFP1 antagonist: -16

What do the screens show for `COc1ccc(C(=O)c2ccccc2)c2c(O)ccc(C(=O)c3ccccc3)c12`?
RXFP1 ag: 0%; TSHR antag: inconclusive; gsp antag: 28µM*; gsp agonist: -11%; RXFP1 antagonist: -21

Results for Cc1ccc(N2C(=O)NC(NS(=O)(=O)c3ccc(Cl)cc3)(C(F)(F)F)C2=O)cc1C (stereo not drawn) ?
RXFP1 ag: -1%

How did CN1N=C(C(N)=O)CCC1=O do in these assays?
RXFP1 antagonist: -3

What do the screens show for `COc1ccc(-n2nc(C(=O)NCC(=O)NCCCN3CCN(C)CC3)c3ccccc3c2=O)cc1OC`?
RXFP1 ag: 5%; TSHR antag: -11; gsp antag: 2%; gsp agonist: 10%; RXFP1 antagonist: -3

How did c1ccc(CC(Cc2ccccc2)c2ccccn2)cc1 do in these assays?
gsp antag: -5%; gsp agonist: -115%; RXFP1 antagonist: -13

How did O=C(CSc1ccc2nnc(-c3cccnc3)n2n1)Nc1ccccc1 do in these assays?
RXFP1 ag: 16µM*; TSHR antag: 19; gsp antag: 9%; gsp agonist: inconclusive; RXFP1 antagonist: 12

Results for O=C(Nc1nc2cc3c(cc2s1)OCCO3)C1CCCCC1 ?
RXFP1 ag: 0%; TSHR antag: -20; gsp antag: -7%; gsp agonist: inconclusive; RXFP1 antagonist: -68*

What do the screens show for `CNC(=O)c1c(I)c(NC(=O)CCCCC(=O)Nc2c(I)c(C(=O)O)c(I)c(C(=O)NC)c2I)c(I)c(C(=O)O)c1I`?
RXFP1 antagonist: 15

How did Cc1ccc(NC(=O)CCc2nnc3ccc(N4CCN(C)CC4)nn23)cc1F do in these assays?
RXFP1 ag: 25µM*; TSHR antag: 13; gsp antag: 6%; gsp agonist: inconclusive; RXFP1 antagonist: 12

What do the screens show for `CC(C)(C)c1ccc(-c2nc3cc(N)ccc3o2)cc1`?
RXFP1 ag: 8%; TSHR antag: 0; gsp antag: 2%; gsp agonist: 17%; RXFP1 antagonist: -84*

What do the screens show for `Cc1cc(=O)oc2ccc(OCc3ccccc3)cc12`?
RXFP1 ag: 2%; TSHR antag: -118*; gsp antag: 0%; gsp agonist: 10%; RXFP1 antagonist: -2

What do the screens show for `O=C(OCC(=O)c1ccc[nH]1)c1ccccc1`?
RXFP1 ag: -1%; TSHR antag: 4; gsp antag: 14%; gsp agonist: -13%; RXFP1 antagonist: -5

What do the screens show for `O=C(COc1ncnc2cc([N+](=O)[O-])ccc12)N(CCc1ccccc1)Cc1ccccc1`?
RXFP1 ag: 10%; TSHR antag: 15; gsp antag: 28µM*; gsp agonist: inconclusive; RXFP1 antagonist: 0

What do the screens show for `Cc1ccc(C)c(CSc2cn(CC(=O)N3CCCC3)c3ccccc23)c1`?
RXFP1 ag: 18%; RXFP1 antagonist: -74*

What do the screens show for `Cc1nnc(NC(=O)c2c(-c3ccccc3)noc2C)s1`?
RXFP1 ag: 0%; TSHR antag: 1; gsp antag: -10%; gsp agonist: -29%; RXFP1 antagonist: -12

What do the screens show for `COc1ccc(OC)c(C2C(C(=O)c3cc4ccccc4o3)=C(O)C(=O)N2c2cc(C)on2)c1` (stereo not drawn)?
RXFP1 ag: inconclusive; TSHR antag: 36; gsp antag: -8%; gsp agonist: 14µM*

How did COc1ccc(C(=O)NC2CCCCCC2)cc1S(=O)(=O)N1CCCC1 do in these assays?
RXFP1 ag: 1%; TSHR antag: -5; gsp antag: 11µM*; gsp agonist: 4%[15.4 µM]; RXFP1 antagonist: -4

What do the screens show for `O=C(c1ccccc1O)N1N=C(c2ccccc2)CC1(O)C(F)(F)F` (stereo not drawn)?
RXFP1 ag: -1%; TSHR antag: -1; gsp antag: 1%; gsp agonist: -94%; RXFP1 antagonist: -76*

How did CCOc1ccc(CN2C(=O)c3ccccc3Sc3ccc(C(=O)N4CCN(C)CC4)cc32)cc1 do in these assays?
RXFP1 ag: 1%

What do the screens show for `COc1ccc(NC(=O)Cc2c(F)cccc2Cl)cc1`?
RXFP1 ag: 0%; TSHR antag: 12; gsp antag: 18%; gsp agonist: -49%; RXFP1 antagonist: 2

What do the screens show for `CCOC(=O)C1C(=O)Oc2ccc3ccccc3c2C1C1CCOC1=O` (stereo not drawn)?
RXFP1 ag: 0%; TSHR antag: -4; gsp antag: 50µM*; gsp agonist: -5%
